In PubChem BioAssay AID2330 (Broad Institute, 2010):
Screen size: about 37,000 compounds; about 2,800 (7.6%) were called active. Not shown: some 1% with an inconclusive outcome. Many of the other results were omitted from the sample, so actives are more common in it than they were. Values without a mark were called inactive. No stated cut-off is given here; in the data, active means inhibition above about 80%; inconclusive means no clear call, values can overlap the other calls; inactive means below that.

assay: NOMO-1 AML cell viability reduction, primary screen, STK33 inhibitor project, CellTiter-Glo luminescence (AID 2330); settings: NOMO-1 AML viability, 72 h, hits give high values, concentration not given here

Going from `C[C@@H]1CN([C@H](C)CO)C(=O)c2cc(NC(=O)CCCCCC(=O)Nc3ccccc3N)ccc2O[C@@H]1CN(C)S(=O)(=O)c1ccc(Cl)cc1` to `Cc1ccc(S(=O)(=O)N(C)C[C@H]2Oc3ccc(NC(=O)Nc4cccc5ccccc45)cc3CC(=O)N([C@H](C)CO)C[C@H]2C)cc1`, the inhibition falls from 53.5% to 23.8%.

Going from `CC(C)(C)c1nc(=S)[nH][nH]1` to `COc1ccccc1NC(=O)CSc1n[nH]c(C)n1`, the inhibition falls from 17.3% to 4.79%.

First: Cc1cc2c(=O)n(C)c(SCC(=O)c3cc4ccccc4o3)nc2s1
Second: COc1ccc(OC)c(NC(=O)CSc2nc(-c3ccccc3)cc(=O)[nH]2)c1
The inhibition of the first is lower: -4.22% for the first, 5.5% for the second.

First: O=C1CC(c2ccccc2)C(=O)N1c1ccc(F)cc1 (configuration not stated)
Second: C[C@@H]1CN([C@@H](C)CO)C(=O)Cc2cc(NC(=O)Nc3ccccc3)ccc2O[C@@H]1CN(C)S(=O)(=O)c1ccc(F)cc1
The inhibition of the first is higher: 22.5% for the first, 14.1% for the second.

Going from `C[C@@H]1CN([C@@H](C)CO)C(=O)c2cccc(NC(=O)c3ccncc3)c2O[C@H]1CN(C)S(=O)(=O)c1ccc(F)cc1` to `C[C@H](CO)N1C[C@H](C)[C@@H](CN(C)S(=O)(=O)c2ccc(F)cc2)Oc2c(NC(=O)Nc3ccccc3)cccc2C1=O`, the inhibition falls from 19.5% to 8.66%.

Compared with `C[C@H](CO)N1C[C@H](C)[C@@H](CN(C)S(=O)(=O)c2ccc(Cl)cc2)Oc2ccc(NS(=O)(=O)c3cn(C)cn3)cc2C1=O`, `C[C@@H]1CN([C@@H](C)CO)C(=O)c2cc(NS(=O)(=O)c3cccs3)ccc2O[C@@H]1CN(C)S(=O)(=O)c1ccc(F)cc1` is lower in inhibition: 13.1% for the first, 7.75% for the second.

First: C[C@@H]1CN([C@H](C)CO)C(=O)c2cccc(NS(=O)(=O)c3ccc(Cl)cc3)c2O[C@@H]1CN(C)Cc1ccc(Cl)c(Cl)c1
Second: COc1ccc(S(=O)(=O)Nc2ccc3c(c2)C(=O)N([C@@H](C)CO)C[C@@H](C)[C@H](CN(C)S(=O)(=O)c2cccs2)O3)cc1
The inhibition of the first is higher: 33.7% for the first, -10.4% for the second.

First: O=C(CSc1nnc(-c2ccccc2Cl)n1-c1ccccc1)Nc1ccc([N+](=O)[O-])cc1
Second: CC(=O)c1cccc(NC(=O)CN(C)S(=O)(=O)c2ccc3ccccc3c2)c1
The inhibition of the first is lower: 18.6% for the first, 19.7% for the second.

Compared with `C[C@@H]1CN([C@@H](C)CO)C(=O)c2cc(NC(=O)Cc3ccccc3)ccc2O[C@@H]1CN(C)CC1CCCCC1`, `C[C@@H]1CN([C@@H](C)CO)C(=O)c2cc(NC(=O)C3CCCCC3)ccc2O[C@@H]1CN(C)S(=O)(=O)c1ccc(F)cc1` is lower in inhibition: 17.8% for the first, -1.45% for the second.

Going from `COc1cccc2cc(C(=O)Nc3sc4c(c3C(N)=O)CCCCC4)c(=O)oc12` to `C[C@@H]1CN([C@H](C)CO)C(=O)Cc2cc(NC(=O)C3CCCCC3)ccc2O[C@H]1CN(C)S(=O)(=O)c1ccc(Cl)cc1`, the inhibition rises from 6.77% to 28.6%.

Going from `O=C(NCc1cccnc1)c1cnn2c(C(F)F)cc(-c3ccccc3)nc12` to `Cc1noc(C)c1NC(=O)Nc1ccc2c(c1)C(=O)N([C@@H](C)CO)C[C@H](C)[C@H](CN(C)Cc1ccc(-c3ccccc3)cc1)O2`, the inhibition rises from 11% to 28.6%.

Going from `O=C(Cn1cnc([N+](=O)[O-])n1)Nc1c(Cl)cccc1Cl` to `Nc1nnc(SCC(=O)Nc2ccc(F)c(Cl)c2)s1`, the inhibition rises from -1.21% to 10%.

Going from `Cc1ccc(N(C(C)C(=O)Nc2ccc(F)c(Cl)c2)S(C)(=O)=O)cc1C` (configuration not stated) to `CC(=O)c1cccc(NC(=O)C(C)N(c2ccc(C)cc2)S(C)(=O)=O)c1` (configuration not stated), the inhibition falls from 32.7% to 14.6%.

First: COc1cc(NC(=O)COc2ccc(Cl)cc2C)c(OC)cc1Cl
Second: COc1ccc(S(=O)(=O)N(C)C[C@@H]2Oc3ccc(NC(=O)C4CC4)cc3CC(=O)N([C@@H](C)CO)C[C@@H]2C)cc1
The inhibition of the first is lower: -5.6% for the first, -0.988% for the second.

Compared with `Cc1ccc(S(=O)(=O)N(C)CC(=O)Nc2ccc(C#N)cc2)cc1`, `COc1ccc(NC(=O)Nc2ccc3c(c2)CC(=O)N([C@H](C)CO)C[C@H](C)[C@H](CN(C)S(=O)(=O)c2ccc(OC)cc2)O3)cc1` is higher in inhibition: -13.1% for the first, 23.1% for the second.

First: C[C@@H]1CN([C@@H](C)CO)C(=O)Cc2cc(NC(=O)Nc3ccc4c(c3)OCO4)ccc2O[C@@H]1CN(C)S(=O)(=O)c1ccc(Cl)cc1
Second: C[C@@H]1CN([C@@H](C)CO)C(=O)Cc2cc(NC(=O)Nc3ccc(F)cc3)ccc2O[C@@H]1CN(C)S(=O)(=O)c1ccccc1
The inhibition of the first is higher: 30.8% for the first, 20.8% for the second.

Compared with `C[C@@H]1CN([C@H](C)CO)C(=O)Cc2cc(NC(=O)Nc3ccc(C(F)(F)F)cc3)ccc2O[C@@H]1CN(C)S(=O)(=O)c1ccccc1`, `COc1ccc(NC(=O)Nc2ccc3c(c2)CC(=O)N([C@H](C)CO)C[C@H](C)[C@H](CN(C)S(=O)(=O)c2ccccc2)O3)cc1` is higher in inhibition: 31.7% for the first, 57.6% for the second.

In the case of `NC(=O)c1c(NC(=O)c2cnn3c(C(F)F)cc(-c4ccccc4)nc23)sc2c1CCCC2`, the inhibition is reported as 112% (active).
With `COc1ccccc1NC(=O)CSc1nc2cc3ccccc3cc2[nH]1` the inhibition was 108% (active).
In the case of `C=C1C(=O)OC2/C=C(\C)CC3C=C(CC/C=C(\C)CCC12)C(=O)O3` (configuration not stated), the inhibition is reported as 114% (active).
With `CC[C@H]1CN2CCc3cc(OC)c(OC)cc3[C@@H]2C[C@@H]1C[C@H]1NCCc2cc(OC)c(OC)cc21` the inhibition was 144% (active).
In the case of `C[C@H]1CN([C@@H](C)CO)C(=O)Cc2cc(NC(=O)Nc3ccc(C(F)(F)F)cc3)ccc2O[C@@H]1CN(C)S(=O)(=O)c1ccc(Cl)cc1`, the inhibition is reported as 105% (active).
In the case of `C[C@H]1CN([C@@H](C)CO)C(=O)Cc2cc(NC(=O)Nc3ccc(F)cc3)ccc2O[C@H]1CN(C)S(=O)(=O)c1ccccc1`, the inhibition is reported as 108% (active).
With `C[C@H]1CN([C@@H](C)CO)C(=O)Cc2cc(NC(=O)C3CC3)ccc2O[C@H]1CN(C)S(=O)(=O)c1ccc(Cl)cc1` the inhibition was 125% (active).
For `C[C@H]1CN([C@@H](C)CO)C(=O)Cc2cc(NC(=O)Nc3ccc(F)cc3)ccc2O[C@H]1CN(C)S(=O)(=O)c1ccc(F)cc1`, the inhibition was 126% (active).
